# Test results published in the supplement of paper PMC11417369.
# ± gives the standard deviation of the averaged measurements. Over roughly 25,000 sequences, “ln(normalized median fluorescence intensity)” has its median near 7.9; the highest 2% begin near 11. This is one part of a sample in which the highest values are shown more often than they occur.
# Test system: PfAP2-I AP2 domain 3 (GST-tagged)
# Experiment: gcPBM binding intensity (ln(normalized median fluorescence intensity)); higher = stronger DNA binding
# Outline: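 For binding intensity, the highest Masliner-normalised natural-log median intensity across replicate spots of either probe orientation was taken. Protein bound to the array was stained with Alexa488 anti-GST antibody and scanned at 488 nm. The protein, GST-tagged P. falciparum DNA-binding domains from E. coli at about 25 μg on average, had been applied for 1 h to an Agilent 4 × 180k array of primer-extended double-stranded 36-bp intergenic genomic probes and negative controls.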
row,Sequence,gcPBM binding intensity (ln)
1,ACATATAATAAAATAGTGCATTGTTAGTTTTATATA,10.4 ± 0.42
2,ATTTTTAATATTATTACACACACTAATAAAAAAAAA [CACACA_site8265],7.96 ± 0.27
3,AATACATGAATATGTAGTACAGAAAAAAAAAATATA [XGTACX_site1945],7.89 ± 0.6
4,ATAATTACATAGATTGGTACACATTTTTGATTGTAT [XGTACX_site3802],7.71 ± 0.44
5,TTTTGTTTATGTGTGCATTATATTATATTTTTTATT [TGCATGCA_negctrl_site146],10.9 ± 0.45
6,CAAAAGGATATGCACACACACACACGGATATTTATA [CACACA_site7099],8.985 ± 0.064
7,TTTATTTTATCATTTGCACACGCACCCCCACATAAA [CACACA_site8007],10.4 ± 0.26
8,AAAAATTAACAAAAGGTGCAATTTATTTATTAACGG,10.3 ± 0.5
9,TATATATCAATATGCACACACAAGAAGTAATTATAA [CACACA_site7487],8.96 ± 0.22
10,ACAAAATTTACAAAATGTACAAAATTTACAAAGTAT [XGTACX_site6463],7.54 ± 0.56
11,TTTTCAATTAATAATACACACATGTATTTATTATTA [CACACA_site5774],7.83 ± 0.34
12,AAAAATAAAGAAACAGGTACGCATATATTAAGATAT [XGTACX_site8097],7.98 ± 0.78
13,AAAAAAAAAAAATACGTGCACTATGATATATTATAT,11.4 ± 0.36
14,TGAGCACAAATACAGGTGCATATAAAATATATGACG,10.3 ± 0.3
15,TATTAATATATAGTAGTGCAATAAAGATATACTGAA,10.9 ± 0.58
16,TTTTGAATTAAACAAGCATGCTTTATTTACTTCTTA [TGCATGCA_site289],7.59 ± 0.86
17,CAAAAAACAACAGATCGTACAAAATATTATATATAT [XGTACX_site2285],8.12 ± 0.67
18,ACGTTACATACATATACACACACATATATATATATA [CACACA_site8203],9.22 ± 0.39
19,GTATATATTAAAAAAAAAAAAAAAAAATTAAAATTA [CACACA_negctrl_site572],7.14 ± 0.33
20,GAACAACAACAAAAAAAAAAAAAAAAAAAAAAAAAA [CACACA_negctrl_site199],8.12 ± 0.83

row,Sequence,gcPBM binding intensity (ln)
1,TTAACTTTTTTATATGCACACATAAACAAGGATATA [CACACA_site8932],9.57 ± 0.3
2,ATTACCAACAGATCTTGTACATATTAAAGCATCTTA [XGTACX_site2361],7.84 ± 0.57
3,ATTTTTTTTTAATGCAATATATTTTGAAAATTTTAT [CACACA_negctrl_site753],8.62 ± 0.27
4,GCACATATGAATATAATACACACTTGTATTATTAAT [CACACA_site1841],8.1 ± 0.52
5,CATTATGTACAAAAAGTGCAATATATATTAACACTG,11 ± 0.43
6,TATATATATATATTCACACATAAATATATGCACCCA [CACACA_site4263],11.1 ± 0.68
7,ATATTATATTTCTTTTGTACATATTATATAATATAT [XGTACX_site7198],8.1 ± 0.56
8,ACATATTTCCAATAATGTACATACAAAATAAGAATG [XGTACX_site2659],7.82 ± 0.58
9,CGAATAAATATATGTAGTACATGTTGTAGATAATTT [XGTACX_site1218],8.01 ± 0.48
10,AAAGATGGAGTGATATGTACTGATATATTATTATAT [XGTACX_site6500],7.62 ± 0.67
11,AATTCTTTACTATTCACACATATAAATATTCACTTT [CACACA_site4886],8 ± 0.7
12,AGGATATAAAGTTGTGCATGTCAAGTGCACCGTATT [TGCATGCA_site451],11 ± 0.35
13,TTTGATAAATTATACACACACAATATATATAAAATA [CACACA_site2023],7.72 ± 0.51
14,AATAAATATAGGAATACACACAATATAAATGTATTG [CACACA_site3366],7.5 ± 0.62
15,TTTGTGTATATATAATGTACATTATATTTTTATTAT [XGTACX_site6506],8.13 ± 0.45
16,AATATGTTATAAATATGTTATAAATAATAAATAAAT [GTGCAC_negctrl_site135],7.74 ± 0.62
17,TATATATTATATATATGTACATATTGTTGTGTATAT [XGTACX_site767],7.92 ± 0.43
18,ATAAAAAAATTAAATACATGCACATATACACATACA [TGCATGCA_site129],8.17 ± 0.38
19,ATATATAACGTGCACACACACATTTACGTATGAATA [CACACA_site6948],10.975 ± 0.007
20,ATATAAAATACATGGGTGCAATATATTAAACAAATA [GTGCAC_site9421],11.2 ± 0.48

row,Sequence,gcPBM binding intensity (ln)
1,AGTGTTTTTTATAAAGTGCAATATAAAAACAAAATG,11.3 ± 0.75
2,AAAAAAAATAAAAATATATATATATATATATAAATA [GTGCAC_negctrl_site676],7.82 ± 0.53
3,AGTGCATAATATTTATGTACGTATCACATATATTTT [XGTACX_site5166],11.3 ± 0.83
4,CTATATTTTTAAAAATGTACTTTATAATAAAATACT [XGTACX_site3593],7.83 ± 0.32
5,ATATTTTTTACTATTACACACAAGGGATTATTATTT [CACACA_site3915],7.99 ± 0.69
6,GTTGTGTAATTCGTAACACACATAAAATATATATAA [CACACA_site6059],7.76 ± 0.48
7,GTAGGCATTAAAAAATGTACAAAATATTATGAATTG [XGTACX_site1615],7.65 ± 0.55
8,TAAAATAATTTATGCATACACACATATATATATATA [CACACA_site4021],9.49 ± 0.26
9,TATGTAATAAAATATACACACAATATACTTATATAT [CACACA_site3682],7.53 ± 0.55
10,TGTGTATTTATAAATACACACCAAATGTTAATATAT [CACACA_site6904],8.03 ± 0.47
11,TTTATTTATGTGTGGGTGCATATACGTATGATGTAT,11 ± 0.72
12,TTATATTATTCGTGTGTGCACGATATTTCATAATTG [GTGCAC_site9767],10.1 ± 0.2
13,TATATATATATATGTGCACACATAATAAAAAAAAAA [CACACA_site3830],10.55 ± 0.035
14,ACAAAAAAAAACGTGGTGCATTAATAATATTGTATA [GTGCAC_site9469],11.7 ± 0.3
15,AGCTACAAAAATTAATATATATATGTATAGTTATAC [TGCATGCA_negctrl_site531],7.38 ± 0.59
16,GTATTTCTTTAATATACACACACCAAAACAAAAAAA [CACACA_site579],8.13 ± 0.49
17,AGCAATTTGGGGTGTACACACACCTTATTTAAATTA [CACACA_site1157],8.23 ± 0.22
18,GAGATTTATTTATGTGCACACTAGAACAATTGGATC [CACACA_site2090],9.99 ± 0.42
19,TATTATATTTGTATGTGTACTTATATGGTTGTAATA [XGTACX_site4548],7.87 ± 0.26
